Screening data as filed in PubChem.
An excerpt weighted towards active compounds, which were near 4.1% of everything screened.
ssDAF-12 act: activates DAF-12 receptor from parasite S. stercoralis; HEK293 ssDAF-12/GRIP1 lit1-tk-luc reporter, luminescence; % of 3 µM dafachronic acid response; activation, % at 6.8 µM; 1% of 370,000 active;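 active means activation above the mean over all tested compounds plus 3 SD, cut at about 0.9% in these data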
PolyA inh: inhibitors of polyadenylation in S. cerevisiae; S. cerevisiae SKY197-pL101 polyadenylation reporter, beta-gal luminescence; efflux-impaired pdr1/pdr3 knockout yeast; score 100 = 6 SD above DMSO; activity score, % at 12 µM; 0.02% of 300,000 active; AID 1875;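 active means lowest replicate activity score at least 50, where 100 means six control SD above control mean; inconclusive means lowest score under 50 but half or more replicates reach 50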;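 further: yeast exposed to compound for 9 h at 30 °C; higher score means more reporter readthrough which indicates perturbed polyadenylation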
DAX1 inh-1: blocks DAX1 repression of SF-1 activated StAR promoter; HEK293T StAR-luciferase reporter, SF-1/DAX-1 repression relief; inhibition, % at 6.8 µM; 1.1% of 370,000 active; AID 652010;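 active means inhibition above the mean over all tested compounds plus 3 SD, cut at about 3.6% in these data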;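 further: higher inhibition means more luminescence from relief of DAX-1 repression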
hgDAF-12 ag: activates the H. glycines DAF-12 receptor ligand-binding domain. HEK293 GAL4-hgDAF12 UAS-luciferase reporter, agonist luminescence; normalized to butyrate control. activation, % at 6.8 µM. 1.8% of 370,000 active;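 active means activation above a cutoff set at the mean of all screened compounds plus 3 SD, cut at about 10% in these data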
DAX1 inh-2: NR0B1 (DAX1) inhibition | P51843 | HEK293 Gal4-DAX1 luciferase reporter, luminescence | inhibition, % at 6.75 µM | 0.99% of 340,000 active | AID 504766;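 active means inhibition above the mean over all tested compounds plus 3 SD, cut at about 4.2% in these data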;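 further: inhibition shows as a rise in luminescence from relieved DAX1 repression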
hcDAF12 agonist: H. contortus DAF-12 activation, primary screen | HEK293 hcDAF-12 lit1-tk-luc reporter, luminescence; 0% DMSO, 100% Δ7-dafachronic acid | activation, % at 6.8 µM | 1.4% of 370,000 active;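 active means activation above the mean of all tested compounds plus 3 SD, cut at about 5.5% in these data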
hgDAF12 conf: hgDAF-12 agonism, confirmation assay; shares compounds with hgDAF-12 ag; HEK293 GAL4-hgDAF12 luciferase reporter, agonist mode; percent of butyrate response; activation, % at 6.8 µM; 80% of 3,300 active;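 active means mean activation over triplicate wells above the hit cutoff derived from the earlier primary screen, cut at about 11% in these data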
LXR ag 2: LXR-beta agonism as DAF-12 counter-screen. activation, % at 6.8 µM. 3,300 tested, under 10 active. HEK293 Gal4-LXR luciferase reporter, 24 h. AID 743051. shares compounds with hgDAF-12 ag;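 active means mean activation of the triplicate above a set limit carried over from the primary screen, none filed active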
Target sequence (P55055 whole entry, looked up, the tested form may be a part): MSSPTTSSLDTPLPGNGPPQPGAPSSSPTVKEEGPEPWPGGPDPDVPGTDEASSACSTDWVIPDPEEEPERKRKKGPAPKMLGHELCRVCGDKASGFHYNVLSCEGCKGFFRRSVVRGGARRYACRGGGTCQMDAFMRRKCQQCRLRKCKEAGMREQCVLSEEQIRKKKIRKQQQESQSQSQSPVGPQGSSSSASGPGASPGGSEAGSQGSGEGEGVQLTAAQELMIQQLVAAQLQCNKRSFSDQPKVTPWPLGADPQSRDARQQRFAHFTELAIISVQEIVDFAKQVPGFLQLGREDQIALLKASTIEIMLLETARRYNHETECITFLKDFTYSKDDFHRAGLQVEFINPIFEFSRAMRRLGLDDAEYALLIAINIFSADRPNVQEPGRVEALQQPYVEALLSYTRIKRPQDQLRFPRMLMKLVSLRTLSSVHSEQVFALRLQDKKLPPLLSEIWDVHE
Hits are given with their value; n = inactive; u = inconclusive; x = not tested or not shown.

SMILES	ssDAF-12 act	PolyA inh	DAX1 inh-1	hgDAF-12 ag	DAX1 inh-2	hcDAF12 agonist	hgDAF12 conf	LXR ag 2
Cc1csc(SCc2nnc(-c3ccc(Cl)cc3)o2)n1	n	n	n	n	n	n	x	x
Cc1ccc([C@@H]2CC(=O)[C@@H]3CN(S(=O)(=O)c4ccc(C)cc4)[C@H](c4cccc(Cl)c4)C[C@@H]3N2S(=O)(=O)c2ccc(Cl)cc2)cc1	n	x	n	n	n	n	x	x
O=C(NC(=S)Nc1ccc2c(c1)OCCO2)c1cccc(Br)c1	n	n	n	14	n	n	19	n
COc1ccc(-c2c(Cc3ccccc3)nc(NC(=O)c3ccccc3)n2C)cc1	n	x	n	n	x	n	x	x
Fc1ccc2nc(Nc3nc4cc5c(cc4s3)OCCO5)sc2c1	1.5	n	4.2	15	n	n	n	n
CCOC(=O)COc1ccccc1C(=O)c1cnn(-c2ccccc2)c1	n	n	n	14	n	n	n	n
Cc1ccccc1C(=O)Nc1ccc(Br)cn1	n	n	n	14	n	n	16	n
COC(=O)[C@H](CC(C)C)N(CCCc1cn(CC2CCCCC2)nn1)S(=O)(=O)c1ccc(F)cc1Br	n	x	n	n	x	n	x	x
COc1cccc(NC(=O)Nc2nc3ncccn3c2-c2ccc(C)cc2)c1	n	x	n	14	x	n	n	n
COC(=O)[C@@]1(Sc2ccccc2)CC(=O)N[C@@H]1c1ccccc1	n	x	n	n	x	n	x	x
COc1ccc(/C=N/n2c(C)nc3ccccc3c2=O)cc1	n	n	n	n	n	n	x	x
C[C@H]1Cn2cnc(C(=O)N(C)Cc3ccccc3)c2C(=O)N1	n	x	n	30	x	n	n	n
C/C(=N/NC(=O)c1ccc(Br)o1)c1ccncc1	n	n	n	18	5.7	n	n	n
CCc1ccc(NC(=O)CSc2ccccn2)cc1	n	n	n	14	n	n	n	n
Clc1ccc(OCCOCCNCc2ccccc2)cc1Cl	n	n	n	n	n	n	x	x
Cc1cc(N)nc(=O)n1C1CC(O)C(CO)O1 (centres undefined)	n	x	n	n	n	n	x	x
COc1ccc(NC(=O)Nc2nc3c(s2)CCCC3)cc1	n	n	n	19	n	n	16	n
O=C(Nc1ccc(NC(=O)C2CCCCC2)cn1)c1ccco1	n	n	4.3	16	n	6.4	11	n
CCOc1ccc2nc(NC(=O)C3CCCO3)sc2c1 (centres undefined)	n	n	n	18	n	n	16	n
Cc1nc(C(F)(F)F)ccc1C(=O)N1CCCCCC1(C)C(=O)NCC(C)C (centres undefined)	n	x	n	n	x	n	x	x
CCc1ccc(NC(=S)NC(=O)CC(C)C)cc1	n	n	n	15	n	n	12	n
Cc1cc(C(=O)CSc2ncccn2)c(C)n1Cc1ccco1	0.9	n	n	17	n	n	18	n
Cc1ccc(NC(=O)Nc2cccc(F)c2)nc1	n	n	n	13	4.8	n	14	n
COc1ccc(NC(=O)NCCCN2CCN(c3ccc(F)cc3)CC2)cc1OC	n	x	n	n	x	n	x	x
CC(=O)c1c(C)[nH]c(C(=O)Nc2ccc(S(=O)(=O)N(C)C)cc2)c1C	n	n	n	n	n	n	x	x
N#Cc1cc2cc3c(cc2nc1Cl)OCCO3	n	x	n	n	n	n	x	x
C/C(Cc1ccccc1)=N\NC(=O)c1cccnc1	n	n	n	n	n	n	x	x
COc1ccc(NC(=O)C(C)N=C2NS(=O)(=O)c3ccccc32)cc1S(N)(=O)=O (centres undefined)	n	x	n	15	n	n	n	n
O=C(Nc1ccccc1C(=O)Nc1ccc(Br)cn1)c1ccccc1Cl	n	x	n	n	n	n	x	x
